# HepG2 viability = kills HepG2 cells in TGF-b inhibitor counter-screen; Potency, µM (doses to about 46.1 µM), inactives show at the highest dose activity change, negative = cytotoxicity, actives largely listed as cytotoxic; hit rate 0.76% among 410,000; HepG2 CAGA-GFP viability, ATP luminescence, 18 h
#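 HepG2 CAGA-GFP cells (1000/well, DMEM with 1% FBS) received compound, then TGF-beta at 500 pg/mL final, and were incubated 18 hours at 37 degrees C. Viability was read by CellTiter-Glo luminescence. Media-only wells were set as complete cell-killing and DMSO as no toxicity.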
# KB-3-1 tox = kills parental KB-3-1 adenocarcinoma cells; Potency, µM (series often up to 46.1 µM), most hits filed as cytotoxic; AID 1347075; hit rate 1.4% among 400,000; KB-3-1 viability, CellTiter-Glo ATP luminescence, 72 h; further: on the % scale 0 is the no-effect control and ±100 the full control effect; nearly all actives have a fitted effect of over 60% in size
#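 72 h, 37 °C compound treatment of KB-3-1 parental cells; CellTiter-Glo added, 10 min, luminescence read. Data corrected against DMSO-only plates and normalized before curve fitting.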
# KB-V1 cytotox = kills drug-selected multidrug resistant KB-V1 cells; KB-V1 MDR cells viability, CellTiter-Glo, 72 h; hit rate 3.4% among 400,000; Potency, µM (top dose mostly 46.1 µM), actives largely listed as cytotoxic; further: on the % scale 0 is the no-effect control and ±100 the full control effect; nearly all actives have a fitted effect of over 60% in size
#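 KB-V1, DMEM (no phenol red) + 10% FBS; cpd pin-transferred, titration series; 72 h, 37 degrees C; CellTiter-Glo, luminescence. Data normalized, curve-fit.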
# S2 tox = viability counter-screen for ATXN expression inhibitors. Potency, µM (top dose mostly 56.7 µM), usual class: cytotoxic. hit rate 0.49% among 400,000. S2 cells (HEK-293 line with an ATXN2-luciferase reporter) viability, CellTiter-Fluor protease fluorescence, 24 h. AID 651635; further: nearly all actives have a fitted effect of over 40% in size
# TGFb inhibitor = blocks TGF-b signaling; Potency, µM (highest dose often 46.1 µM), inactives show at the top dose activity, negative = inhibition, hits mostly inhibitors; AID 588855; HepG2 CAGA-GFP TGF-b/SMAD3 reporter, GFP fluorescence, 18 h; TGF-beta stimulated, 500 pg/mL final; hit rate 1.2% among 410,000; further: on the % scale 0 is the no-effect control and ±100 the full control effect; nearly all actives have a fitted effect of over 65% in size
#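 Smad-responsive CAGA-GFP expression was quantified in HEPG2 cells exposed to compounds and 500 pg/mL final TGF-beta for 18 h at 37 degrees C; unstimulated wells defined full inhibition.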
# ATXN2 expr inh = inhibitors of ATXN2 expression; HEK-293 ATXN2-luciferase reporter, luminescence, 24 h; hit rate 0.72% among 360,000; AID 1745845; Potency, µM (top dose mostly 57 µM), inactives show at the top dose activity change, negative = inhibition, actives largely listed as inhibitors; further: on the % scale 0 is the no-effect control and ±100 the full control effect; nearly all actives have a fitted effect of over 55% in size
#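 qHTS (up to 57 uM final) was run with 24 h compound exposure of reporter cells at 37 °C. Each well was multiplexed: SteadyGlo luminescence measured ATXN2-luciferase expression after a fluorogenic Gly-Phe-AFC viability readout (25 uM final).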
# * marks the source's active call; other numbers are inactive results; i = inactive; ? = inconclusive; / = no result shown. Shown are actives, neighbours in structure and some others; about 5.9% of the full set was active somewhere. The call rests on the fitted dose curve; in most records, active means well fitted curve in the direction sought with a large enough effect; inconclusive means small, poorly fitted or top-dose-only effect, or another doubt; inactive means no such curve, though single readings can be large; an effect the other way counts as inactive or inconclusive. Potency means the concentration at half of the fitted maximal effect.
SMILES,HepG2 viability,KB-3-1 tox,KB-V1 cytotox,S2 tox,TGFb inhibitor,ATXN2 expr inh
CCCN(c1ccccc1CC)S(=O)(=O)c1ccc2c(c1)CC(C)N2C(=O)C1CC1 (stereo not given),-22.6%,/,/,/,/,/
CCC(SC1=Nc2ccccc2C2=NC(CC(C)C)C(=O)N12)C(=O)Nc1ccc2c(c1)OCO2 (stereo not given),-17.2%,?,14.6µM*,i,0.5%,-11.4%
CN(C)CC(C)(O)c1ccc2c(c1)CN(Cc1cccn1-c1cccnc1)CCO2 (stereo not given),/,/,/,i,/,/
CC(C)C(=O)N1CCN(c2c(Cl)cccc2[N+](=O)[O-])CC1,-15.9%,?,14.6µM*,i,-5.2%,0.5%
O=[N+]([O-])c1ccc(N=Nc2ccc(O)c3ccccc23)cc1,12.6µM*,?,14.6µM*,?,?,?
COc1ccc(C2C(C#N)=C(C)NC3=C2C(=O)c2ccccc23)cc1 (stereo not given),-3.5%,i,i,i,9.9%,-13.4%
CCN1CCC(N(Cc2ccc(F)cc2)C(=O)Nc2cccc(C(F)(F)F)c2)CC1,-95.7%,i,i,i,?,28.2µM*
COCCCNC(=O)c1cnn(-c2ncc3c(n2)-c2ccccc2CCC3)c1C,/,/,/,i,/,/
COc1ccc(C(=O)c2sc(Nc3ccccc3)c(C(=O)Nc3ccc(OC)c(OC)c3)c2N)cc1,-27.5%,i,i,i,-24.3%,-10.9%
CCOc1ccccc1CNCc1cccn1-c1nnc(N2CCN(c3ccccc3)CC2)s1,-82.7%,?,?,?,?,17.8µM*
CCN(CC)C1CCN(C(=O)c2cnn(-c3nccc(-c4ccco4)n3)c2C(C)C)C1 (stereo not given),/,/,/,i,/,/
O=C(O)c1ccccc1-c1ccc(C(F)(F)F)cc1,/,/,/,i,/,5.3%
CCOc1ccc(OCc2cccc(C(=O)O)c2)cc1,-66.9%,i,i,i,-5.3%,0.282µM*
Cc1ccc(C(=O)Nc2cccc(C(F)(F)F)c2)cc1-c1ccc2nc(NCCN3CCOCC3)ncc2c1,/,/,/,/,/,6.11µM*
CCc1ccc(-n2cc(-c3ccc(F)cc3)[n+]3c2SCCC3)cc1,-35.8%,9.2µM*,i,i,-14.7%,?
O=C(Nc1ccc(S(=O)(=O)N2CCCC2)cc1)c1ccc(OCC2CCCO2)cc1 (stereo not given),-8.2%,20.6µM*,?,i,-11.2%,-18.6%
CC(C)C(=O)N1CCN(c2ccc(NC(=O)COc3ccccc3[N+](=O)[O-])cc2)CC1,-19.1%,?,18.4µM*,?,-14.5%,?
CCN(CC)/[N+]([O-])=N/OCOC(=O)C(C)c1ccc(CC(C)C)cc1 (stereo not given),-8.7%,/,/,/,-11.6%,/
CCOC(=O)c1cccc(NC(=O)NCc2ccc3c(c2)CCN3C(=O)CC)c1,-16.5%,i,i,?,?,-21.0%
CCN1C(=NCCCCO)N[C@@H](c2cccc(F)c2)C(C(=O)OC)=C1C,-19.2%,i,i,i,-8.6%,-9.6%
C(=C\c1ccccc1)/CSc1nnc(-c2ccccc2)n1Cc1ccco1,-1.9%,i,18.4µM*,i,?,-7.7%
O=S1(=O)C[C@H](N2CCN(CCO)CC2)[C@@H](COCc2ccccc2)N1,-18.9%,i,i,i,-15.8%,-1.4%
Cc1ccc(-c2nnc(Nc3ccc(O)cc3)c3ccccc23)cc1S(=O)(=O)NCc1nc2ccccc2[nH]1,-1.4%,i,i,i,?,11.4%
O=S1(=O)N[C@@H](Cc2ccccc2)COc2cccc(N3CCC[C@H]3CO)c21,/,i,?,i,/,10.5%
O=c1cc(-c2ccccc2)c2ccc(O)c(CN3CCCCC3)c2o1,-4.2%,i,13µM*,i,14.7%,-5.9%
COC(=O)c1sccc1NC(=O)c1csc(C)c1,-25.8%,i,16.4µM*,i,?,1.1%

# Bioassay records deposited in PubChem BioAssay by National Center for Advancing Translational Sciences (NCATS).
